# Source: PubChem BioAssay (Tox21)
# Several values for one entry are separate records, joined by “and”; a condition that tells them apart may be missing. Equal entries are not always repeated. Records with an inconclusive call do not appear. Where a call stands in place of a potency, no number is given. A structure can be active in one record and inactive in another. Activity calls are given as the source filed them. Unless noted, calls follow the shape of the full dose curve.
# What was measured:
# [1] = Nuclear factor erythroid 2-related factor 2/antioxidant responsive element (Nrf2/ARE) small molecule agonists: qHTS cell viability counter screen in human keratinocytes (AID 1919968; active = well fitted curve in the direction sought with a large enough effect in the repeat runs; an effect the other way counts as inactive or inconclusive; also: nearly all actives have a fitted effect of over 55% in size; also: potency is read from the fitted curve at half-maximal effect)
# In short: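 Cells of the KeratinoSens line were plated at 1,500 per well and left for 5 h before compound transfer from DMSO stocks. After a 23 h incubation (37 C, 5% CO2), CellTiter-Fluor was added. Signal was taken as fluorescence intensity 1 h later.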
# [2] = Nuclear factor erythroid 2-related factor 2/antioxidant responsive element (Nrf2/ARE) small molecule agonists: luciferase reporter gene qHTS assay in human keratinocytes (AID 1919969); also: nearly all actives have a fitted effect of over 35% in size; also: potency is read from the fitted curve at half-maximal effect
# [3] = target: Gonadotropin-releasing hormone receptor (Homo sapiens) (UniProt P30968); test: Human gonadotropin-releasing hormone receptor (GnRHR) small molecule agonists, calcium flux assay in GnRHR-HEK293 cells (AID 1920063); also: nearly all actives have a fitted effect of over 35% in size; also: potency is read from the fitted curve at half-maximal effect
# In short: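 Compounds dissolved in DMSO are pin-transferred onto dye-loaded GnRHR-HEK293 cells, which were seeded 18 h before at 37 C/5% CO2. Calcium signal is read as fluorescence intensity at 1 s intervals for 3 min.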
# [4] = target: KiSS-1 receptor (Homo sapiens) (UniProt Q969F8); test: Human kisspeptin (KISS1R) small molecule agonists, calcium flux assay in KISS1R-HEK293 cells (AID 1920064; active = well fitted curve in the direction sought with a large enough effect in the repeat runs; an effect the other way counts as inactive or inconclusive)
# In short: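 Cell line: HEK293, stable human KISS1R. Dye loading 1 h at 37 C after 18 h culture. Read: kinetic fluorescence, 480/540 nm, 3 min at 1 s intervals.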
# [5] = G protein-coupled receptor (GPCR) small molecule agonists, calcium flux assay: HEK293 wild type cell line counter screen (AID 1920065)
# In short: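 Tox21 10K compounds, 15 concentrations each in triplicate, pin-transferred in DMSO onto dye-loaded cells; kinetic read at 480/540 nm for 3 min, 1 s intervals.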
# [6] = p53 small molecule agonists, cell-based qHTS assay with human liver microsomes (AID 1963577)
# In short: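 p53RE-bla cells, 4,000/well, compound added after 5 h, with human liver microsomes 0.5 mg/mL and NADPH 0.5 mg/mL final; 16 h at 37 C, then LiveBLAzer 2 h RT, fluorescence.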
# [7] = p53 small molecule agonists, cell-based qHTS assay with rat liver microsomes (AID 1963578)
# In short: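 p53RE-bla cells, 4,000/well, pre-incubated 5 h, then given compounds plus rat liver microsomes (0.5 mg/mL final) and NADPH (0.5 mg/mL final). Incubation 16 h at 37 C; beta-lactamase reporter read by LiveBLAzer fluorescence after 2 h at room temperature.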
# [8] = p53 small molecule agonists, cell-based qHTS assay with human liver microsomes: qHTS cell viability counter screen (AID 1963579); also: nearly all actives have a fitted effect of over 45% in size; also: potency is read from the fitted curve at half-maximal effect
# In short: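 p53RE-bla cells, 4,000/well, dosed 5 hours after plating, with human liver microsomes (0.5 mg/mL final) plus NADPH (0.5 mg/mL final), 16 hours at 37 C. Viability read as CellTiter-Glo luminescence after 30 min at room temperature.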
# [9] = p53 small molecule agonists, cell-based qHTS assay with rat liver microsomes: qHTS cell viability counter screen (AID 1963580); also: nearly all actives have a fitted effect of over 45% in size
# In short: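 Rat liver microsome (0.5 mg/mL final) and NADPH (0.5 mg/mL final) co-incubation with compounds for 16 h at 37 C on HCT-116 p53RE-bla cells; cytotoxicity taken from intracellular ATP luminescence.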
# [10] = p53 small molecule agonists, cell-based qHTS assay: qHTS cell viability counter screen (AID 1963581); also: nearly all actives have a fitted effect of over 45% in size
# In short: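 ATP content measured by luminescence in HCT-116 p53RE-bla cells treated 16 h at 37 C, same wells as the reporter screen.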
# [11] = p53 small molecule agonists, cell-based qHTS assay (AID 1963582; active = well fitted activation curve with a large enough effect in the signal ratio in the repeat runs, not every such curve was filed as active; the % refers to the signal ratio)
# In short: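 16 h compound exposure (37 C) of p53 response element–bla cells, preceded by 5 h recovery at 37 C/5% CO2; read-out via LiveBLAzer B/G FRET substrate, 2 h RT, fluorescence intensity.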
# [12] = target: 5-hydroxytryptamine receptor 2A (Homo sapiens) (UniProt P28223); test: 5-hydroxytryptamine receptor 2A (HTR2A) small molecule antagonists, cell-based qHTS assay (AID 1963586); also: nearly all actives have a fitted effect of over 45% in size; also: potency is read from the fitted curve at half-maximal effect
# In short: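 CHO cells stably expressing human HTR2A were plated for 18 h at 37 C, then loaded with calcium dye for 1 h. Compounds were preincubated 5 min at room temperature before DOI (4 nM solution) was added. Kinetic fluorescence was read for 3 min.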
# [13] = target: 5-hydroxytryptamine receptor 2A (Homo sapiens) (UniProt P28223); test: 5-hydroxytryptamine receptor 2A (HTR2A) small molecule agonists, cell-based qHTS assay (AID 1963587); also: nearly all actives have a fitted effect of over 30% in size; also: potency is read from the fitted curve at half-maximal effect
# In short: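 Kinetic calcium-flux fluorescence (2 min, 1 sec intervals) after compound addition in agonist mode. HTR2A-CHO cells were cultured 18 h, then dye-loaded 1 h at 37 C.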
# [14] = target: Muscarinic acetylcholine receptor M1 (Homo sapiens) (UniProt P11229); test: Cholinergic receptor muscarinic 1 (CHRM1) small molecule antagonists, cell-based qHTS assay (AID 1963588); also: nearly all actives have a fitted effect of over 40% in size; also: potency is read from the fitted curve at half-maximal effect
# In short: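 Compounds were tested at 15 concentrations in three independent runs. Dye-loaded CHRM1-CHO cells were exposed 5 min at room temperature before stimulation by acetylcholine added at 50nM. Intracellular calcium was read kinetically on FDSS for 3 min.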
# [15] = target: Muscarinic acetylcholine receptor M1 (Homo sapiens) (UniProt P11229); test: Cholinergic receptor muscarinic 1 (CHRM1) small molecule agonists, cell-based qHTS assay (AID 1963589); also: nearly all actives have a fitted effect of over 35% in size
# In short: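 Homogeneous fluorescence calcium flux, agonist mode. Human M1-expressing CHO cells; compound dosed at 15 concentrations, three independent runs; signal sampled every 1 sec.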
# [16] = cAMP Responsive Elements (CRE) small molecule agonists, cell-based qHTS assay (AID 1963590)
# In short: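 HEK 293T cells stably bearing CRE-bla were plated at 2,000 cells per well and rested 18 h. Compounds, positive controls or DMSO were added for 3 h at 37 C. LiveBLAzer B/G substrate was then loaded for 2 h at room temperature.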
# [17] = cAMP Responsive Elements (CRE) small molecule antagonists, cell-based qHTS assay (AID 1963591; active = well fitted inhibition curve with a large enough effect in the signal ratio in the repeat runs, not every such curve was filed as active; the % refers to the signal ratio)
# In short: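 First, CRE-bla HEK293T cells settled 18 h at 37 C. Next, compound and 0.25 uM final NKH477 were applied for 3 h. Last, LiveBLAzer B/G substrate was loaded for 2 h at room temperature.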
# [18] = target: D(2) dopamine receptor (Homo sapiens) (UniProt P14416); test: Dopamine D2 receptor (DRD2) small molecule agonists, cell-based qHTS assay (AID 1963594); also: nearly all actives have a fitted effect of over 35% in size
# In short: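 cAMP accumulation in DRD2-HEK293 cells measured by HTRF after 1 h detection; compounds added 10 min before NKH477 (200nM […]) forskolin-analogue stimulation, 30 min at room temperature, with Ro20-1724 present at 0.1 mM final.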
# [19] = target: D(2) dopamine receptor (Homo sapiens) (UniProt P14416); test: Dopamine D2 receptor (DRD2) small molecule antagonists, cell-based qHTS assay (AID 1963595; active = well fitted inhibition curve with a large enough effect in the signal ratio in the repeat runs, with a control signal flat; the % refers to the signal ratio; also: potency is read from the fitted curve at half-maximal effect)
# In short: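 HTRF cAMP read-out at 665 and 620 nm emission (340 nm excitation). Antagonist mode: compounds were tested against 12 nM quinpirole in DRD2-HEK293 cells, with 200 nM NKH477 raising cAMP and 0.1 mM Ro20-1724 blocking its breakdown.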
# [20] = target: Beta-2 adrenergic receptor (Homo sapiens) (UniProt P07550); test: Adrenergic beta2 receptor (ADRB2) small molecule antagonists, cell-based qHTS assay (AID 1963592); also: series mostly up to about 92 µM; nearly all actives have a fitted effect of over 50% in size
# In short: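 Assay format: CHO-ADRB2 cells, 18-20hr seeding at 37C/5% CO2, then compound plus 1nM isoproterenol agonist mix for 0.5hr RT. Homogeneous time-resolved fluorescence cAMP detection after 1hr, expressed as 665/615 nm ratio.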
# Sequence of Muscarinic acetylcholine receptor M1 (Homo sapiens) (P11229 whole entry, looked up): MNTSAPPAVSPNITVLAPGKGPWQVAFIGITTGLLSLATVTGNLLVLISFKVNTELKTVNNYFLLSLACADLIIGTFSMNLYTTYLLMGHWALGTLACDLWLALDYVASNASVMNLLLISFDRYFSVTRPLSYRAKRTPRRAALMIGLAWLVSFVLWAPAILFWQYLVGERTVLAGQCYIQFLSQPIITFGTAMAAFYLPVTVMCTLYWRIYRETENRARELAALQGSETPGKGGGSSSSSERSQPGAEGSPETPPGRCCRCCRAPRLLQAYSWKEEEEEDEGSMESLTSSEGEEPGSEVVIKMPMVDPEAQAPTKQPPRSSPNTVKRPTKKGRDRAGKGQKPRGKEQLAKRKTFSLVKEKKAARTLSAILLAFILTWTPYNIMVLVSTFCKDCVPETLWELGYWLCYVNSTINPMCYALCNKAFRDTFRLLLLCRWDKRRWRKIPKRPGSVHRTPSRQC
# Sequence of D(2) dopamine receptor (Homo sapiens) (P14416 whole entry, looked up): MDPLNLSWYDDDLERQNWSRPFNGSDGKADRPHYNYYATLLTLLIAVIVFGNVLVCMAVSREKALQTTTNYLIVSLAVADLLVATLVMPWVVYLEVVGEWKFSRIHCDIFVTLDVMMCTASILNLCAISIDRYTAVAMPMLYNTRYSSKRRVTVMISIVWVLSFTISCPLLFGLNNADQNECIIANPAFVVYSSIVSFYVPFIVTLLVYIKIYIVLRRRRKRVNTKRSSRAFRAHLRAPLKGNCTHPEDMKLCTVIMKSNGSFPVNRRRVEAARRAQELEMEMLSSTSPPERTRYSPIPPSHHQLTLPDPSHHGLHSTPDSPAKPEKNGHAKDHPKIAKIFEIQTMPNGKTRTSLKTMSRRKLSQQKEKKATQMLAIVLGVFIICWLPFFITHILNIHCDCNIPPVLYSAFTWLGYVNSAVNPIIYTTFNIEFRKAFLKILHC
# Sequence of Beta-2 adrenergic receptor (Homo sapiens) (P07550 whole entry, looked up): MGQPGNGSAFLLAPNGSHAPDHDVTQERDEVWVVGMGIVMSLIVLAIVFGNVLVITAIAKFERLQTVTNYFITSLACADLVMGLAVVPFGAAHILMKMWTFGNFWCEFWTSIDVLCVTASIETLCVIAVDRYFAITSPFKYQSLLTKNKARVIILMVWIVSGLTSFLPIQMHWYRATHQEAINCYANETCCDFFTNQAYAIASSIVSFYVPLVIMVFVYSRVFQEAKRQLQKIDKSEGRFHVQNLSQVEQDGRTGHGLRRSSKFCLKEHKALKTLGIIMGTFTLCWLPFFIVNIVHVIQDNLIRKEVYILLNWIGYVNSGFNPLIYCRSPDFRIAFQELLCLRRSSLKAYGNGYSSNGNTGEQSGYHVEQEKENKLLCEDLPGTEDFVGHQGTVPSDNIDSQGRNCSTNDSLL
# Sequence of Gonadotropin-releasing hormone receptor (Homo sapiens) (P30968 whole entry, looked up): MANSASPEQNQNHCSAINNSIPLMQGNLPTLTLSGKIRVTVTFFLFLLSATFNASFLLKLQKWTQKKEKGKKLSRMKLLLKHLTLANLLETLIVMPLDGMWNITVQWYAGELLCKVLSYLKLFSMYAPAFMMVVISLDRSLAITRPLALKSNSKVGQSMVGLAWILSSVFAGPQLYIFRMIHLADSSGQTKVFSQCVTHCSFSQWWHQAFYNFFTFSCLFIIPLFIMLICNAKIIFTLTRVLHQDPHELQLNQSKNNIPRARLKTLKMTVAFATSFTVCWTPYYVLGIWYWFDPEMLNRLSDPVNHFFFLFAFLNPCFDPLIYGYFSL
# Sequence of KiSS-1 receptor (Homo sapiens) (Q969F8 whole entry, looked up): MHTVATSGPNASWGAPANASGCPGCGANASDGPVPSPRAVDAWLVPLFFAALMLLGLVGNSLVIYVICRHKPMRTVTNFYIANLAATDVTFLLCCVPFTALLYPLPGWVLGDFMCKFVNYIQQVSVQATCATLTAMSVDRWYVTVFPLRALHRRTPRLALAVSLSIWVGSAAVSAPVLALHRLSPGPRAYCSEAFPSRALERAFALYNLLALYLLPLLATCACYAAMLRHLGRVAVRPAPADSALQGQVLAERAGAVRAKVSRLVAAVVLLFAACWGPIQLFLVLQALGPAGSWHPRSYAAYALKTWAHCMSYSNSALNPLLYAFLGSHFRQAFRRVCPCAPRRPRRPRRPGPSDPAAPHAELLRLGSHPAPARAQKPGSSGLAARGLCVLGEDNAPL
# Sequence of 5-hydroxytryptamine receptor 2A (Homo sapiens) (P28223 whole entry, looked up): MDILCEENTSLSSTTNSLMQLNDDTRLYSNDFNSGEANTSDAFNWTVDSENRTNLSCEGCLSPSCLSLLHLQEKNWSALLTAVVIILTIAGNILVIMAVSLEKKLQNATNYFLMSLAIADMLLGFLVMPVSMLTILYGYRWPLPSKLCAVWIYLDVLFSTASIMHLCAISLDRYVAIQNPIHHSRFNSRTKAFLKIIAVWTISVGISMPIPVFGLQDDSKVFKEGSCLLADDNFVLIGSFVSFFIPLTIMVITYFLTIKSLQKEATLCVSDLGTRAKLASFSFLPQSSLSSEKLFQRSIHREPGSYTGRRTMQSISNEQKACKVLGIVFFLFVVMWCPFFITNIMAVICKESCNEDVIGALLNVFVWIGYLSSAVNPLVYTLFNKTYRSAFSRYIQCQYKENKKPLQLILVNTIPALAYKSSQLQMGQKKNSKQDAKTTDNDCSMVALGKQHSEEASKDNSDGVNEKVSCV
Structure (SMILES),Potency [1],Potency [2],Potency [3],Potency [4],Potency [5],Potency [6],Potency [7],Potency [8],Potency [9],Potency [10],Potency [11],Potency [12],Potency [13],Potency [14],Potency [15],Potency [16],Potency [17],Potency [18],Potency [19],Potency [20]
N#Cc1cccc(C#N)c1,inactive,inactive,inactive,inactive,inactive,inactive,inactive,inactive,inactive,inactive,inactive,inactive,inactive,inactive,inactive,inactive,inactive,inactive,inactive,–
COP(=O)(O)OC,inactive,inactive,inactive,inactive,inactive,inactive,inactive,inactive,inactive,inactive,inactive,inactive,inactive,inactive,inactive,inactive,inactive,–,inactive,–
Cc1cc(O)ccc1Cl,inactive,inactive,inactive,inactive,inactive,inactive,inactive,inactive,inactive,inactive,inactive,inactive,inactive,inactive,inactive,–,inactive,inactive,inactive,inactive
O=S(=O)(O)C(F)(F)C(F)(F)C(F)(F)C(F)(F)C(F)(F)C(F)(F)F,inactive,inactive,inactive,inactive,inactive,inactive,inactive,inactive,inactive,inactive,inactive,inactive,inactive,inactive,inactive,inactive,–,inactive,inactive,inactive
COC(C)(C)C,inactive,inactive,inactive,inactive,inactive,inactive,inactive,inactive,inactive,inactive,inactive,inactive,inactive,inactive,inactive,–,inactive,inactive,inactive,–
Cc1cnc[nH]1,inactive,inactive,inactive,inactive,inactive,inactive,inactive,inactive,inactive,inactive,inactive,inactive,inactive,inactive,inactive,–,inactive,inactive,inactive,inactive
COc1nc(NC(C)C)nc(NC(C)C)n1,inactive,inactive,inactive,inactive,inactive,inactive,inactive,inactive,inactive,inactive,inactive,inactive,inactive,inactive,inactive,inactive,–,inactive,inactive,inactive
O=C(O)c1nc(Cl)ccc1Cl,inactive,inactive,inactive,inactive,inactive,inactive,inactive,inactive,inactive,inactive,inactive,inactive,inactive,inactive,inactive,–,inactive,inactive,inactive,inactive
CCCCN(CCCC)N=O,inactive,inactive,inactive,inactive,inactive,inactive,inactive,inactive,inactive,inactive,inactive,inactive,inactive,inactive,inactive,–,inactive,inactive,inactive,–
CCN(CCO)CCO,inactive,inactive,inactive,inactive,inactive,inactive,inactive,inactive,inactive,inactive,inactive,inactive,inactive,inactive,inactive,inactive,inactive,–,inactive,inactive
NCCOS(=O)(=O)O,inactive,inactive,inactive,inactive,inactive,inactive,inactive,inactive,inactive,inactive,inactive,inactive,inactive,inactive,inactive,inactive,inactive,–,inactive,inactive
CCCCC(CC)COC(=O)c1ccc(C(=O)OCC(CC)CCCC)c(C(=O)OCC(CC)CCCC)c1 (stereo not given),inactive,inactive,inactive,inactive,inactive,inactive,inactive,inactive,inactive,inactive,inactive,inactive,inactive,inactive,inactive,inactive,inactive,inactive,inactive,–
ClCc1cccnc1,inactive,inactive,inactive,inactive,inactive,inactive,inactive,inactive,inactive,inactive,inactive,inactive,inactive,inactive,inactive,inactive,–,–,inactive,inactive
O=P(Cl)(Cl)Cl,inactive,inactive,inactive,inactive,inactive,inactive,inactive,inactive,inactive,inactive,inactive,inactive,inactive,inactive,–,inactive,inactive,inactive,inactive,inactive
CN(C)P(=O)(N(C)C)N(C)C,inactive,inactive,inactive,inactive,inactive,inactive,inactive,inactive,inactive,inactive,inactive,inactive,inactive,inactive,–,inactive,inactive,–,inactive,inactive
Cc1ccc(N)cc1,inactive,inactive and 48.6 µM (active),inactive,inactive,inactive,inactive,inactive,inactive,inactive,inactive,inactive,inactive,inactive,–,inactive,inactive,inactive,inactive,inactive,inactive
CN(C)N=O,inactive,inactive,inactive,inactive,inactive,inactive,inactive,inactive,inactive,inactive,inactive,inactive,inactive,inactive,–,inactive,inactive,inactive,inactive,inactive
O=C1C(Cl)=C(Cl)C(=O)c2ccccc21,24.4 µM (active) and 48.6 µM (active),5.46 µM (active) and 8.63 µM (active),34.8 µM (active),inactive,inactive,inactive,inactive,14.5 µM (active),inactive,inactive,inactive,26.6 µM (active),6.94 µM (active),inactive,inactive,–,–,inactive,21.7 µM (active),–
CC(=O)C(C)(C)C,inactive,inactive,inactive,inactive,inactive,inactive,inactive,inactive,inactive,inactive,inactive,inactive,inactive,inactive,–,–,inactive,inactive,inactive,inactive
CC(C#N)CCC#N (stereo not given),inactive,inactive,inactive,inactive,inactive,inactive,inactive,inactive,inactive,inactive,inactive,inactive,inactive,inactive,–,–,inactive,inactive,–,inactive
O=S1OCC2C(CO1)C1(Cl)C(Cl)=C(Cl)C2(Cl)C1(Cl)Cl (stereo not given),48.6 µM (active) and 61.1 µM (active),inactive,inactive,inactive,inactive,inactive,inactive,inactive,inactive,inactive,inactive,inactive,43.7 µM (active) and inactive,37.5 µM (active) and inactive,inactive,–,–,inactive,–,inactive
C/C(=N\NC(=O)Nc1cc(F)cc(F)c1)c1ncccc1C(=O)O,inactive,inactive,inactive,inactive,inactive,inactive,inactive,inactive,inactive,inactive,inactive,inactive,inactive,inactive,–,inactive,inactive,inactive,inactive,inactive
CCCCCCCCCCCCBr,inactive,inactive,inactive,inactive,inactive,inactive,inactive,inactive,inactive,inactive,inactive,inactive,inactive,inactive,–,inactive,inactive,inactive,inactive,inactive
ClCc1ccccc1,inactive,inactive,inactive,inactive,inactive,inactive,inactive,inactive,inactive,inactive,inactive,inactive,inactive,inactive,–,inactive,inactive,inactive,inactive,inactive
Sc1ccccc1Cl,inactive,inactive,inactive,inactive,inactive,inactive,inactive,inactive,inactive,inactive,inactive,inactive,inactive,inactive,–,inactive,inactive,inactive,inactive,inactive
O=C(Cc1ccccc1)c1ccccc1,inactive,inactive,inactive,inactive,inactive,inactive,inactive,inactive,inactive,inactive,inactive,inactive,inactive,inactive,–,inactive,inactive,inactive,inactive,inactive
ClCCBr,inactive,inactive,inactive,inactive,inactive,inactive,inactive,inactive,inactive,inactive,inactive,inactive,inactive,–,inactive,inactive,inactive,–,inactive,inactive
O=C(NC(=O)c1ccccc1Cl)Nc1ccc(OC(F)(F)F)cc1,inactive,inactive,inactive,inactive,inactive,inactive,inactive,inactive,inactive,inactive,inactive,inactive,inactive,inactive,–,inactive,inactive,inactive,–,inactive
Cc1cc(N=Nc2ccccc2C)ccc1N,54.5 µM (active) and inactive,inactive,inactive,inactive,inactive,inactive,inactive,inactive,inactive,inactive,inactive,inactive,inactive,inactive,inactive,–,–,–,inactive,inactive
